Drawing on PubChem BioAssay AID624354 (Sanford-Burnham Center for Chemical Genomics, 2012), this text covers inhibition (viability loss, TRAIL sensitization) for 94 compounds.

The whole screen tested about 360,000 compounds, of which about 3,800 (1.1%) were called active. Shown is part of a subset that was picked to be rich in actives. Unmarked numbers belong to inactive results.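 The calls were made as follows: active = compounds causing at least 50% loss of cell viability in the single-dose screen, relative to plate controls; inactive = the rest.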

This experiment in a line: TRAIL-exposed caspase-8 expressing cell killing – NB7+C8 cells, ATPlite luminescence, TRAIL sensitizer project, primary screen (AID 624354). To be noted: at 10 µM, active compounds read high. (Cellular ATP, detected with luciferase, serves as a proxy for viable cell number.)
Consider `CC(=O)Nc1ccc(SCC(=O)NC(=O)c2ccc(Cl)cc2)cc1`, for which the inhibition (viability loss, TRAIL sensitization) is -7.06%.
The value for `N/C(=N\OC(=O)CCC1CCCCC1)c1ccccn1` was -5.71%.
As for `CC(C)n1cnc2c(NCc3ccccc3)cc(OCC3CCN(C)CC3)cc21`, the inhibition (viability loss, TRAIL sensitization) is 54.6% (active).
For `O=C(CCc1ccccc1)NCCc1cccs1` the value was -4.77%; for `O=C1CSC(c2ccc(Cl)cc2)N1` (centres undefined), 0.721%.
Consider `C[C@@H]1CN([C@H](C)CO)C(=O)CCCn2cc(nn2)CO[C@H]1CN(C)S(=O)(=O)c1ccc(Oc2ccccc2)nc1`, for which the inhibition (viability loss, TRAIL sensitization) was 2.33%.
For `CNC(=S)N1N=C(c2ccccc2)CC1c1ccc(Br)cc1` (centres undefined) the value was 79.2% (active).
The value for `O=C(NNS(=O)(=O)c1ccc([N+](=O)[O-])cc1)C1CCCCC1` was -2.99%.
The value for `CCc1ccc(-c2cc3c(=O)n(CC(=O)NCCCN4CCN(Cc5ccccc5)CC4)nc(C)n3n2)cc1` was 57.1% (active); that for `Fc1ccc2cnc(-c3ccccc3)cc2c1` was -5.36%.
Take `CN(C(=O)CSc1nnc(-c2ccc3c(c2)OCO3)o1)C1CCS(=O)(=O)C1` (centres undefined): the inhibition (viability loss, TRAIL sensitization) was -7.74%.
As to `Cc1sc2ncn(CC(=O)NCCCC(=O)N3CCN(c4ccccc4F)CC3)c(=O)c2c1C`, the inhibition (viability loss, TRAIL sensitization) is 19.6%.
The value for `CCSCc1nc(N)nc(NCCc2ccccc2)n1` was -10.6%; that for `O=C(CC1SC(=Nc2ccccc2F)N(CCN2CCOCC2)C1=O)Nc1ccc(F)cc1F` (centres undefined) was 72.8% (active); that for `COc1cccc2cc(/C(C)=N/NC(=O)c3ccco3)oc12` was 4.04%.
As to `CC(C)(C)NC(=O)C(CCc1ccccc1)n1c(=O)c(-c2ccccc2)nc2ccccc21` (centres undefined), the inhibition (viability loss, TRAIL sensitization) was -2.69%.
Regarding `CCOC(=O)N1CCN(S(=O)(=O)c2ccc(C(=O)Nc3ccc(F)cc3F)cc2)CC1`, the inhibition (viability loss, TRAIL sensitization) was 4.58%.
For `CC1C(C)N(C(=O)CCl)c2ccccc2N1C(=O)CCl` (centres undefined) the value was 88.6% (active).
The value for `O=C(CSc1ncnc2c1nnn2Cc1ccc(F)cc1)NC1CCCC1` was -9.39%.
For `COc1cccc(/C=N/Nc2cc(C)nc(-c3ccccc3O)n2)c1O` the value was 56.9% (active); for `CC(C)CC(=O)N1CCN(Cc2ccccc2Br)CC1`, -13.2%; for `Cc1ccc(S(=O)(=O)NNC(=S)NC(C)(C)C)cc1`, -2.34%.
As to `Cc1ccc(OCCCC(=O)Nc2ccc3c(c2)OCCO3)cc1`, the inhibition (viability loss, TRAIL sensitization) is -4.22%.
Turning to `CCCc1cc(C(=O)Nc2ccc(C(=O)OC)cc2)cs1`, the inhibition (viability loss, TRAIL sensitization) is -5.01%.
For `NC(=O)c1ccc(N2CCOCC2)nc1` the value was -4.39%; for `Cc1ccc(CNC(=O)Cn2cnc3c(NCc4ccccc4)ncnc32)o1`, 20.3%.
For `Cc1ccnc(N2C(=O)c3ccc([N+](=O)[O-])cc3C2=O)c1` the value was -23.1%.
The value for `Cc1ccc(C(=O)COC(=O)c2cccc(N3C(=O)c4c(C)nc5ccccc5c4C3=O)c2)cc1C` was 60.1% (active).
On to `CC(=O)Nc1ccc(S(=O)(=O)NC(C)C(=O)OCCOc2ccc(F)cc2)cc1` (centres undefined), for which the inhibition (viability loss, TRAIL sensitization) is -1.76%.
For `Cc1ccc(N/C=C/C(=O)c2ccccc2)cc1C` the value was 78.5% (active); for `CC(C)CNC(=O)COC(=O)c1ccccc1OCC(=O)Nc1ccc(Br)cc1`, 5.47%.
For `CCCc1cc(C(=O)Nc2ccc(Cl)cn2)cs1` the value was 48.6%; for `COc1cccc(C(=O)N/N=C(\C)c2cccc(NC(=O)c3ccc(F)cc3)c2)c1OC`, 16.9%; for `O=C(NCCc1ccccc1Cl)C1CCC(=O)N(CCCc2ccccc2)C1` (centres undefined), 6.8%.
The value for `COc1ccc(OC)c(NC(=O)CSc2nc(N)c(-c3ccccc3)c(=O)[nH]2)c1` was -16.4%; that for `CS(=O)(=O)c1cccc(-c2ccc3nncn3c2)c1` was 1.26%; that for `C#Cc1ccc(NC(=O)C2(C)CCN2C(=O)Cc2ccc(-c3ccccc3)cc2)cc1` (centres undefined) was 73.3% (active).
As to `COc1ccccc1C(=O)NCCC(=O)N(C)Cc1cccnc1`, the inhibition (viability loss, TRAIL sensitization) is 10.4%.
For the compound `COc1ccc2sc(-c3ccc(S(C)(=O)=O)cc3)c(C#Cc3cncn3C)c2c1`, the inhibition (viability loss, TRAIL sensitization) was 54.7% (active).
For `CCc1nnc(NS(=O)(=O)c2ccc(NC(=O)c3cccc(OC(F)(F)C(F)F)c3)cc2)s1` the value was -18.2%; for `O=C(O)c1ccc(N/N=C/c2ccc3ncccc3c2)cc1`, 18.4%; for `O=C(CNS(=O)(=O)c1ccc(Br)s1)NCc1ccc2c(c1)OCO2`, 0.95%.
For the compound `Nc1cc(C(F)(F)F)ccc1N1CCOCC1`, the inhibition (viability loss, TRAIL sensitization) is -31.5%.
Take `CCn1cc(CNC(=O)c2cc([N+](=O)[O-])c(C)c([N+](=O)[O-])c2)cn1`: the inhibition (viability loss, TRAIL sensitization) is 24.5%.
Consider `Cc1ccc(-c2cn3cc([N+](=O)[O-])ccc3n2)cc1`, for which the inhibition (viability loss, TRAIL sensitization) is 56.8% (active).
For `CCN(Cc1ccncc1)C(=S)Nc1ccccc1C` the value was -14.3%; for `Cc1ccc(C2Nc3ccccc3C(=O)N2CCN2CCNC2=O)cc1` (centres undefined), -20.4%.
For `COC(=O)N(NC(=O)C(O)(C(C)C)C(C)C)c1ccccc1` the value was 21.8%.
Regarding `CC[C@H](C)[C@@H](C(=O)N1CCNCC1)n1cc([C@@H](N)Cc2ccc(O)cc2)nn1`, the inhibition (viability loss, TRAIL sensitization) was -6.33%.
Take `CC(C)C(NC(=O)C1CCC(C(C)(C)C)CC1)C(=O)NCCCN1CCCCC1` (centres undefined): the inhibition (viability loss, TRAIL sensitization) was 8.66%.
The value for `O=c1ccn([C@@H]2O[C@H](CNS(=O)(=O)c3cc4ccccc4s3)[C@@H](O)[C@H]2O)c(=O)[nH]1` was 5.61%; that for `CCOC(=O)N1CCN(C(=O)C2CCN(S(C)(=O)=O)CC2)CC1` was 9.65%.
For `C/C(=N\OC(=O)c1ccccc1)c1c(C)nc2cc(C)ccn12` the value was -6.57%; for `O=C(O)c1cc(S(=O)(=O)N(Cc2ccccc2)c2ccccc2)ccc1Cl`, -9.38%.
For `CC1COc2ccccc2N1C(=O)c1ccc(F)cc1` (centres undefined) the value was -8.83%; for `Cc1cc(C)cc(OCc2nnc(SCC(=O)OC3CCCCC3)o2)c1`, -14.3%; for `Cc1nc(Cl)c2oc3ccccc3c2n1`, 69.6% (active).
As for `CCN1CCCC1CNC(=O)Cn1cnc2ccc(S(=O)(=O)N3CCC(C)CC3)cc2c1=O` (centres undefined), the inhibition (viability loss, TRAIL sensitization) was 3.92%.
`CC(=O)c1nnn(-c2ccc(Cl)cc2C#N)c1C`: the inhibition (viability loss, TRAIL sensitization) is 2.75%.
The value for `Cn1nc(C(C)(C)C)c(NC(=O)c2sccc2Cl)c1C(C)(C)C` was 15.6%; that for `CN(C(=O)CN1C(=O)/C(=C/c2ccc(Cl)cc2)SC1=S)C1CCS(=O)(=O)C1` (centres undefined) was 10.1%.
For `COc1ccc(CCc2nnc(CCC(=O)NCc3cnn(-c4ccccc4C)c3)o2)cc1` the value was 2.59%; for `CC(C)COc1ccc(C(=O)NNC(=O)CCC(=O)c2cccs2)cc1`, -0.727%.
Take `O=C(/C=C/c1ccc2c(c1)OCCO2)c1ccc(O)cc1`: the inhibition (viability loss, TRAIL sensitization) is 58.1% (active).
The value for `ClC1(Cl)CC1CSc1ncn[nH]1` (centres undefined) was -13.6%; that for `CCOc1cc(/C=C(/C#N)c2ccc(Cl)cc2)cc(Cl)c1OCC(=O)O` was 11.5%.
Take `O=C(Nc1ccn(Cc2ccccc2)n1)c1n[nH]c([N+](=O)[O-])c1Cl`: the inhibition (viability loss, TRAIL sensitization) is 62.6% (active).
With `CCc1ccc(CNC(=O)C2CC(=O)N(CCc3ccc(C)cc3)C2)cc1` (centres undefined), the inhibition (viability loss, TRAIL sensitization) is 8.62%.
The value for `O=C1c2ccccc2C(c2nc3ccccc3[nH]2)N1c1ccccc1` (centres undefined) was -17.6%; that for `O=c1oc(/C=C/c2ccccc2)nc2ccccc12` was 77.8% (active).
The value for `O=C(Nc1ccccc1)c1ccc2c(c1)OCCCO2` was 78% (active); that for `O=C(O)Cc1ccc(NCc2ccccc2Cl)cc1` was 8.54%.
For `CNCC(O)c1ccc(O)c(O)c1` (centres undefined) the value was -0.467%; for `Cc1nc2ccc(N)nc2nc1C`, 6.29%; for `Cc1nn(Cc2ccc(C(=O)N3N=C(C(F)F)CC3(O)C(F)F)cc2)c(C)c1[N+](=O)[O-]` (centres undefined), 0.592%.
Take `CN(C)N=Nc1ccc2nc[nH]c2c1`: the inhibition (viability loss, TRAIL sensitization) was -7.76%.
For the compound `COc1cc(C(=O)N(C)Cc2cccc(OC)c2OC)ccc1OCC(=O)Nc1cccc(C(F)(F)F)c1`, the inhibition (viability loss, TRAIL sensitization) was 28.6%.
For `CN(C)c1cccc(NC(=O)c2ccc(-c3ccc(F)c(F)c3)c3ccoc23)c1` the value was 20.1%; for `CCN(CC)CCCC(C)n1c2nc(=O)[nH]c(=O)c-2nc2cc(Cl)ccc21` (centres undefined), 48.4% (active).
For `O=C(CNC(=O)c1cc(=O)[nH]c2ccccc12)Nc1ccc(F)c(F)c1` the value was -6.89%; for `Cc1ccc(S(=O)(=O)NCc2cn3ccsc3n2)c(C)c1`, -5.68%.
For `CSc1nnc(NC(=O)c2nc(S(=O)(=O)Cc3ccc(C)cc3)ncc2Cl)s1` the value was 66.5% (active); for `O=C(CSc1c2c(nc3ccc(Cl)cc13)CCCC2)NCc1ccco1`, 7.83%.
`CCOC(=O)C(NS(=O)(=O)c1ccc(C)cc1)(C(F)(F)F)P(=O)(OCC(C)C)OCC(C)C` (centres undefined): the inhibition (viability loss, TRAIL sensitization) was 27.5%.
As for `CN1CCC(OC(=O)COc2ccc(Cl)cc2Cl)CC1`, the inhibition (viability loss, TRAIL sensitization) was -7.75%.
The value for `COc1ccc(CCNC(=O)c2c(C)nn(-c3ccccc3)c2Cl)cc1` was -4.85%; that for `Cc1ccc(/C=C2\CCn3c2nc2cc(C(=O)O)ccc2c3=O)c(C)c1` was 5.96%.
As for `Cc1ccc(-c2cc(C(=O)NCc3cn(C)nc3C)c3cc(Br)ccc3n2)cc1`, the inhibition (viability loss, TRAIL sensitization) is 12.3%.
On to `O=C(Nc1cccc(C(F)(F)F)c1)c1ccc(N2CCNCC2)c([N+](=O)[O-])c1`, for which the inhibition (viability loss, TRAIL sensitization) was 35.7%.
For `C[C@@H](Nc1nc(-c2ccccc2)nc2c1oc1ccccc12)C(=O)O` the value was -9.15%; for `Cc1ccc(S(=O)(=O)/N=C(\CN2CCOCC2)N2CCOCC2)cc1`, -0.117%.
The value for `COC(=O)c1sc(NC(=O)c2ccc(OC)cc2OC)nc1C` was 82.4% (active).
`COc1cccc(C(=O)Nc2ccc3nc4n(c(=O)c3c2)CCCCC4)c1`: the inhibition (viability loss, TRAIL sensitization) was 23.6%.
In the case of `CCN(CC)CCNC(=O)C1c2ccccc2C(=O)N(C)C1c1cn(C)c2ccccc12` (centres undefined), the inhibition (viability loss, TRAIL sensitization) was 14.1%.
